Experimental findings from PubChem BioAssay are described below.

Active and inactive are the calls of the source. Unless noted, no rule for the calls is given here.

The nature of test [1]: compounds binding Alexa647 anti-His antibody – biochemical, small-molecule microarray, 635 nm fluorescence, artefact control for SMM control protein annotation, primary screen (AID 1128).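 Also: score merges feature fluorescence with signal-to-noise for each printed compound spot.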 Particulars: higher = more signal.
Test [2] relates to Human papillomavirus type 1a E7 protein (residues 1-88). Kind of test: HPV1a E7 small-molecule binders, primary screen, biochemical, small-molecule microarray, residues 1-88, 635 nm (AID 1129). Particulars: small-molecule microarray binding, fluorescence 635 nm; higher = more signal.
In test [3] the target is Focal adhesion kinase 1 (Homo sapiens) (UniProt Q05397). Kind of test: PTK2 protein binding on printed compound slides – biochemical, small-molecule microarray, 635/667 nm fluorescence, BSA, DTT, primary screen (AID 1130).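 Also: composite of spot emission at 667 nm and signal to noise over triplicate slides.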 Particulars: 635 nm fluorescence, higher = more signal.
Focal adhesion kinase 1 (Homo sapiens), sequence (Q05397 whole entry, looked up): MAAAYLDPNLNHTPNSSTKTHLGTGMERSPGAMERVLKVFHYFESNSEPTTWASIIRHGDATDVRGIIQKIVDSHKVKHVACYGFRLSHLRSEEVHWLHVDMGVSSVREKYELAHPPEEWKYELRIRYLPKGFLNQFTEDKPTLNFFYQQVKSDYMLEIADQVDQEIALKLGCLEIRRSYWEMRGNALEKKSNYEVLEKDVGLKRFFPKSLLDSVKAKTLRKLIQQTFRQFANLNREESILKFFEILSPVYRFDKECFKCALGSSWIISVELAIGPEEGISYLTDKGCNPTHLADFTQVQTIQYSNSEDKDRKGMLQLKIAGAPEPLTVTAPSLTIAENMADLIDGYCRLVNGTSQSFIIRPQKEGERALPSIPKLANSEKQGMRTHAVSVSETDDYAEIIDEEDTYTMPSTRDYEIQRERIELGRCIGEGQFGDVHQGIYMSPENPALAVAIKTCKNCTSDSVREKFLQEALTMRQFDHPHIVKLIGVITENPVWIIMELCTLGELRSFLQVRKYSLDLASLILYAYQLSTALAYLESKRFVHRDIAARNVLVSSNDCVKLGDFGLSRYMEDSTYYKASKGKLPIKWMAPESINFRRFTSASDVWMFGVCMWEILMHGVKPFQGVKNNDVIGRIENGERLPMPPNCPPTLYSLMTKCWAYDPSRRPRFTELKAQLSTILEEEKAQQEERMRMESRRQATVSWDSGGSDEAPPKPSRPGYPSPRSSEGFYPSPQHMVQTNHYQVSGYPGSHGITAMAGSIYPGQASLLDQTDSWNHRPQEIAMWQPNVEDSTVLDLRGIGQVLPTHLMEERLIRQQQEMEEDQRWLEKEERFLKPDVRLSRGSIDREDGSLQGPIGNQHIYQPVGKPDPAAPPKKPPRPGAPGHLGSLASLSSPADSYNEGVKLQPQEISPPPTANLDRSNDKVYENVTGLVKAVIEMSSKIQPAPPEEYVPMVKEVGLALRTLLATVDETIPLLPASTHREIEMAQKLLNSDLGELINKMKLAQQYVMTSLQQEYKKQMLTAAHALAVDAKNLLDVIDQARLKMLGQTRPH
In test [4] the test system is Fibrinogen (Alexa647-labelled). Kind of test: Alexa647-fibrinogen binding to printed small molecules – biochemical, small-molecule microarray, 635/667 nm fluorescence, artefact control for SMM control-protein annotation, profiling panel (AID 1131).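 Also: z-score merges 667 nm fluorescence with per-spot signal-to-noise over triplicate slides.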 Particulars: fibrinogen-A647 binding fluorescence, higher = more signal.
The target of test [5] is Follistatin (Homo sapiens) (UniProt P19883). The experiment in a line: FST protein binding to printed compounds – biochemical, small-molecule microarray, 635/667 nm fluorescence, primary screen (AID 1132). Particulars: 635 nm fluorescence, higher = more signal.
Follistatin (Homo sapiens), sequence (P19883 whole entry, looked up): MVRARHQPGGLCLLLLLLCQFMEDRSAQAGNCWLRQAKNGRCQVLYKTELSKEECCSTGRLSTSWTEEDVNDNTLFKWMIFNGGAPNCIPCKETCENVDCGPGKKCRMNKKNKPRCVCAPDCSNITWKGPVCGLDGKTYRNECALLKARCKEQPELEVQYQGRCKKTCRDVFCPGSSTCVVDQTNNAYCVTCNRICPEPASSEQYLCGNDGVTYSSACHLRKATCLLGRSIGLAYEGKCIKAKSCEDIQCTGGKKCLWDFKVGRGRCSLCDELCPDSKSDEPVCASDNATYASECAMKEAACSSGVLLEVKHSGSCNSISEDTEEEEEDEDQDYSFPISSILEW
Test [6] concerns the target Fibroblast growth factor 2 (Homo sapiens) (UniProt P09038). Kind of test: basic fibroblast growth factor binding to printed compounds – biochemical, small-molecule microarray, 635/667 nm fluorescence, primary screen (AID 1133). Particulars: FGF2, fluorescence 635/667, higher = more signal.
The nature of test [7]: JC-1 mitochondrial potential readout, lung cancer cells – cell-based, A549, JC-1 fluorescence, basal, 24 h, 100 nL, profiling panel (AID 1138).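 Also: A549 lung adenocarcinoma cells under basal conditions with no added stimulus; test concentration not given here.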 Particulars: higher = more signal.
The test system of test [8] is Lefty1. The experiment in a line: Lefty1 protein binding to printed compounds – biochemical, small-molecule microarray, 635/667 nm fluorescence, primary screen (AID 1139). Particulars: fluorescence 635/667, higher = more signal.
Test [9] deals with wheat germ agglutinin (Triticum aestivum), Alexa647-labelled. The experiment in a line: Alexa647-WGA lectin binding to printed small molecules – biochemical, small-molecule microarray, 635/667 nm fluorescence, artefact control for SMM control-protein annotation, profiling panel (AID 1140).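 Also: score merges 667 nm feature emission with signal to noise over triplicate slides.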 Particulars: WGA-A647 binding, 635 nm fluorescence, higher = more signal.
For test [10], the target named is Luciferin 4-monooxygenase (Photinus pyralis) (UniProt P08659). The experiment in a line: inhibition of purified Photinus pyralis luciferase – biochemical, luminescence, purified enzyme, 2006 set, primary screen (AID 1141).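 Also: cell-free assay with purified firefly luciferase at 100 ng per well in PBS; test concentration not given here.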 Particulars: purified firefly luciferase, SteadyGlo luminescence, 30 min; higher = more signal, called active from +8 up or from −8 down.
Luciferin 4-monooxygenase (Photinus pyralis), sequence (P08659 whole entry, looked up): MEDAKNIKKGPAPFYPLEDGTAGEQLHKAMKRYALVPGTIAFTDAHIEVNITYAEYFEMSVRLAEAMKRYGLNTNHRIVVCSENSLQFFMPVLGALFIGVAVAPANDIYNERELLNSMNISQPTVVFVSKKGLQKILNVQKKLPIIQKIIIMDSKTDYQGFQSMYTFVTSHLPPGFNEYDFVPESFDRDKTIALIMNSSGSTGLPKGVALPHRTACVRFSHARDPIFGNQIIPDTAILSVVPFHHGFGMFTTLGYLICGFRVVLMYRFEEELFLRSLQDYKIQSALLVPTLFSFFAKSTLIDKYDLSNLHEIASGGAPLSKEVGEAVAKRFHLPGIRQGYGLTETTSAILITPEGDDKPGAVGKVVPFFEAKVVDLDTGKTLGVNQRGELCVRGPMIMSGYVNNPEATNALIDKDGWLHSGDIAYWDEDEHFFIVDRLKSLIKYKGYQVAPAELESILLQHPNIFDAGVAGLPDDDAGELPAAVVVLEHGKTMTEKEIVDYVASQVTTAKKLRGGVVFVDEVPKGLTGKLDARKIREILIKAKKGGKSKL
Test [11] relates to Wnt5a (protein binding on small-molecule microarray). Kind of test: small molecules binding Wnt5a protein – biophysical, small-molecule microarray, 635/667 nm fluorescence, primary screen (AID 1142).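 Also: fluorescence read at 667 nm with signal to noise per printed feature.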 Particulars: 635 nm fluorescence, higher = more signal.
Test [12] in a line: ATP-based viability of Huh7 replicon cells – cell-based, CellTiter-Glo luminescence, basal, 48 h, cytotoxicity control for HCV replication inhibitor project, primary screen (AID 1143).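 Also: Huh7 hepatoma cells carrying a hepatitis C replication reporter with no stimulus; test concentration not given here.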 Particulars: higher = more signal, called active from +8 up or from −8 down. (In general: A replicon is a self-replicating genome or part of one, used to study replication in cells.)
A short description of test [13]: Pseudomonas biofilm growth suppression – PAO1 strain, BacTiter-Glo luminescence, LB-PBS, primary screen (AID 1144). Particulars: P. aeruginosa PAO1 biofilm, 12 h, higher = more signal.
A short description of test [14]: basal CRE-LacZ reporter activity in PC12 – cell-based, unstimulated, primary screen (AID 1145). Particulars: no forskolin, luminescence, 4.5 h, higher = more signal, called active from +8 up or from −8 down.
A short description of test [15]: forskolin-driven CRE-LacZ activity in PC12 – cell-based, CRE-LacZ reporter, forskolin-stimulated, primary screen (AID 1146).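 Also: PC12 cells with 6xCRE LacZ reporter stimulated by forskolin 10 µM; beta-galactosidase reporter signal reflecting CREB driven transcription.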 Particulars: luminescence, 4.5 h, higher = more signal, called active from +8 up or from −8 down.
Test [16] addresses Streptavidin (Streptomyces avidinii) (UniProt P22629). Kind of test: compounds binding control protein streptavidin – biophysical, small-molecule microarray, 635/667 nm fluorescence, artefact control for SMM compound annotation, primary screen (AID 1147).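 Also: signal reflects streptavidin binding to arrayed compounds as a control protein.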 Particulars: higher = more signal.
A short description of test [17]: probe aInhba binding on compound microarray – biochemical, small-molecule microarray, 635/667 nm fluorescence, primary screen (AID 1148).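 Also: score merges 667nm spot fluorescence with signal-to-noise for antibody binding to printed compounds.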 Particulars: higher = more signal.
The target in test [18] is Torsin-1A (Homo sapiens) (UniProt O14656). Kind of test: TOR1A wild-type binding on microarray – cell lysate, small-molecule microarray, lysate, 635/667 nm, primary screen (AID 1149). Particulars: COS7 hTOR1A-WT lysate, 635 nm fluorescence, higher = more signal.
Torsin-1A (Homo sapiens), sequence (O14656 whole entry, looked up): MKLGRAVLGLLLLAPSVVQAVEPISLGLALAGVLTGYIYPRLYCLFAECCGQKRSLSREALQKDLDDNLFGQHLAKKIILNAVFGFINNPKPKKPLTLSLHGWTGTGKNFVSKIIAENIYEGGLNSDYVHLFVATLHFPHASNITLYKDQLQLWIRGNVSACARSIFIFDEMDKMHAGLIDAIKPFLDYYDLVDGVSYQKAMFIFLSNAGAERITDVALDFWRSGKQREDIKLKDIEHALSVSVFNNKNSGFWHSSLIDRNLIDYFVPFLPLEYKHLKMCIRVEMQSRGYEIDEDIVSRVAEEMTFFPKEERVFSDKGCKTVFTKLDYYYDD
The target is the same in test [19]. Kind of test: torsin A mutant lysate binding on microarrays – cell lysate, small-molecule microarray, COS7 lysate, 635/667 nm fluorescence, primary screen (AID 1150).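 Also: score pools 667 nm emission and signal to noise measuring lysate protein binding.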 Particulars: COS7 hTOR1A mutant lysate, 635 nm fluorescence, higher = more signal.
The test system of test [20] is Sonic hedgehog protein (Shh). The experiment in a line: Sonic hedgehog microarray binding compounds – biochemical, small-molecule microarray, 635/667 nm fluorescence, primary screen (AID 1151).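 Also: Shh protein binding to compounds spotted on small-molecule microarray slides; score combines spot fluorescence intensity with signal-to-noise across triplicate slides.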 Particulars: 635 nm fluorescence, higher = more signal.

Fibroblast growth factor 2 (Homo sapiens), sequence (P09038 whole entry, looked up): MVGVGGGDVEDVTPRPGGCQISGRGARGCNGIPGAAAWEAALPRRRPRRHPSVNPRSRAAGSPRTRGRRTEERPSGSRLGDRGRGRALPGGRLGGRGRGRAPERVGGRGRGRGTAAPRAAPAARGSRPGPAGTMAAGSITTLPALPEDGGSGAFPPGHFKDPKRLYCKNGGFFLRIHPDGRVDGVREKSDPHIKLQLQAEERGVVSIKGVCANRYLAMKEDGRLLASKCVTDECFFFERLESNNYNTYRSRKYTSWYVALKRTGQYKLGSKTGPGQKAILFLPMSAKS
Streptavidin (Streptomyces avidinii), sequence (P22629 whole entry, looked up): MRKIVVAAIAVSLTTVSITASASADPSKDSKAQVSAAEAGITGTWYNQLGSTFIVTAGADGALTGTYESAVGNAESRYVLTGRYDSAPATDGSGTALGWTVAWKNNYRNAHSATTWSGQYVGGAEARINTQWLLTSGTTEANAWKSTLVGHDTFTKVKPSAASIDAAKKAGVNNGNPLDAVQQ

In the case of `C=CCN1C(=O)[C@@]2(O[C@@H](CCO)[C@H]([Si](C)(C)c3ccc(OC)cc3)[C@H]2C)c2cc(N3CCCCC3=O)ccc21`, the composite z-score in test [1] is 2.63; in [2] it was 1.16; in test [3] it was -0.19; in test [4], 0.745; in [5] it was 1.36; in test [6], 0.821. Further, the composite z-score in test [8] turned out to be 1.23; in test [9], 0.302; in [11], 0.282; in test [16] it was 0.732; in test [17] it was 0.0471; in test [18], 0.683. The composite z-score in test [19] was 0.417; in test [20] it was 1.6. Moreover, the z-score is 0.225 in [7]; -0.0999 (inactive) in test [10]; -5.3 (inactive) in test [12]; -0.0131 (inactive) in [13]; 13.6 (active) in [14]; -0.639 (inactive) in test [15].
For the compound `CC[C@@H](O[Si](C#C[Si](C(C)C)(C(C)C)C(C)C)(C(C)C)C(C)C)c1cn(Cc2cccc(Cl)c2)nn1`, the composite z-score turned out to be 0.448 in [1]; 0.79 in test [2]; 0.357 in [3]; 0.377 in [4]; 0.371 in test [5]; 0.46 in [6]. Moreover, the composite z-score in test [8] is 0.809; in [9] it was 0.23; in test [11] it was 0.159; in test [16], 0.424; in test [17] it was -0.124; in test [18], 0.188. Also, the composite z-score in test [19] was 0.227; in test [20], 0.546. Moreover, the z-score in test [7] was -0.153; in test [10], 0.433 (inactive); in test [12], 0.139 (inactive); in test [13], -0.14 (inactive); in test [14] it was -0.272 (inactive); in [15], -0.168 (inactive).
Consider `CC(C)C[C@H]1NC(=O)CNC(=O)[C@@]23C(=O)N[C@@H](Cc4ccccc4)C2[C@H](C)[C@@]2(C)O[C@H]2C3/C=C/C/C=C\CNC1=O` (stereo not given in full), for which the composite z-score in test [1] was 0.0845; in test [2], 0.0956; in [3], -0.419; in test [4] it was -0.304; in [5], 0.67; in test [6], 0.0369. Moreover, the composite z-score is 0.438 in test [8]; 0.813 in test [9]; -0.0443 in [11]; -0.185 in test [16]; -0.0719 in [17]; -0.0633 in test [18]. For the same compound, the composite z-score in [19] is 0.129; in test [20], 1.93. Moreover, the z-score was -0.0605 in [7]; 0.151 (inactive) in test [10]; 0.0643 (inactive) in [12]; -0.0124 (inactive) in [13]; 0.483 (inactive) in test [14]; 0.201 (inactive) in test [15].
In the case of `[N-]=[N+]=Nc1ccccc1C[C@@]1(C(=O)NCc2ccccc2)N=C(c2ccc(OCCCO)cc2)O[C@@H]1c1ccccc1`, the composite z-score in test [1] is 1.58; in test [2] it was 1.22; in test [3], -0.255; in [4] it was 0.695; in test [5], 1.47; in test [6] it was 0.992. Moreover, the composite z-score is -0.0651 in test [8]; 0.626 in [9]; 0.967 in test [11]; 0.877 in test [16]; 0.175 in [17]; 0.324 in [18]. Further, the composite z-score in test [19] is 0.506; in test [20], 0.242. Also, the z-score in test [7] is 0.945; in [10] it was -1.39 (inactive); in test [12] it was -5.24 (inactive); in test [13], -1.15 (inactive); in test [14], 1.4 (inactive); in test [15] it was -1.99 (inactive).
On to `O=C1OC[C@@H](c2ccccc2)n2cc(/C=C/c3ccccc3)cc21`, for which the composite z-score in [1] was 0.353; in test [2], -0.58; in test [3] it was -0.102; in test [4], 0.5; in test [5], -0.324; in test [6] it was -0.574. Besides, the composite z-score in test [8] was -0.0599; in test [9], -0.328; in [11] it was 0.044; in test [16], 0.723; in test [17] it was -0.0933; in [18], -1.43. The results for the composite z-score in [19] and in test [20] were -0.565 and 0.319, respectively. Also, the z-score in [7] was -0.512; in test [10], 0.287 (inactive); in test [12] it was -4.14 (inactive); in [13], 0.927 (inactive); in [14] it was 9.55 (active); in test [15] it was -0.54 (inactive).
